PubChem BioAssay (Tox21)
Inconclusive results are not listed. Active and inactive are the calls of the source. Unless noted, calls follow the shape of the dose curve; as a rule, active = well fitted curve in the direction sought with a large enough effect in the repeat runs; inconclusive = weak or mixed curves; inactive = no such curve, though single readings can be large; an effect the other way counts as inactive or inconclusive.

How the values were obtained:
[1] = qHTS assay to identify aromatase inhibitors - cell viability counter screen (AID 743084);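 also: cells stimulated with testosterone during compound exposure; nearly all actives have a fitted effect of over 55% in size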
[2] = molecular target: Aryl hydrocarbon receptor (Homo sapiens) (UniProt P35869); assay: qHTS assay to identify small molecule that activate the aryl hydrocarbon receptor (AhR) signaling pathway (AID 743085);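 also: HG2L7.5c1 human HepG2 liver cells with stably integrated DRE-driven firefly reporter; series mostly up to about 70 µM; nearly all actives have a fitted effect of over 15% in size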
How it was run: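 Compounds were tested in HepG2 hepatocellular carcinoma cells harbouring a stably integrated luciferase gene under control of 20 DREs. Increased reporter signal after 24 h treatment at 37C was taken as AhR activation.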

[3] = qHTS assay to identify small molecule that activate the aryl hydrocarbon receptor (AhR) signaling pathway - cell viability counter screen (AID 743086);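 also: HepG2 liver cells carrying the AhR DRE luciferase reporter; series mostly up to about 70 µM; nearly all actives have a fitted effect of over 45% in size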
How it was run: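 HepG2-AhR-luc (HG2L7.5c1) cells, 4000/well, treated 24 h at 37 C with compound; viability measured as CellTiter-Fluor fluorescence after 30 min in the same wells as the luciferase read.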

[4] = molecular target: Peroxisome proliferator-activated receptor gamma (Homo sapiens) (UniProt P37231); assay: qHTS assay to identify small molecule agonists of the peroxisome proliferator-activated receptor gamma (PPARg) signaling pathway (AID 743094; active = well fitted activation curve with a large enough effect in the signal ratio in the repeat runs, not every such curve was filed as active; the % refers to the signal ratio)
How it was run: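 Beta-lactamase FRET fluorescence was the read-out after a 1 h room-temperature substrate step, following 17 h compound treatment at 37C of HEK293H cells expressing a UAS-driven bla reporter responsive to PPARg.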

[5] = molecular target: Peroxisome proliferator-activated receptor gamma (Homo sapiens) (UniProt P37231); assay: qHTS assay to identify small molecule antagonists of the peroxisome proliferator-activated receptor gamma (PPARg) signaling pathway (AID 743191; calls by dose curve; also: series mostly up to about 63 µM; nearly all actives have a fitted effect of over 30% in size)
How it was run: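 GeneBLAzer PPARg UAS-bla HEK293H cells, 5 h post-plating, exposed to compounds 17 h at 37C. LiveBLAzer B/G FRET substrate added for 1 h at room temperature; beta-lactamase reporter read by fluorescence intensity.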

[6] = qHTS assay for small molecule agonists of the antioxidant response element (ARE) signaling pathway (AID 743202; active = well fitted activation curve with a large enough effect in the signal ratio in the repeat runs, not every such curve was filed as active; the % refers to the signal ratio)
How it was run: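 Agonist mode reporter screen: HepG2 cells with ARE-controlled beta-lactamase are incubated with test compounds for 16 h at 37 C, and beta-lactamase activity is measured as fluorescence of cleaved B/G FRET substrate.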

[7] = qHTS assay for small molecule agonists of the antioxidant response element (ARE) signaling pathway - cell viability counter screen (AID 743203; calls by dose curve; also: nearly all actives have a fitted effect of over 55% in size)
How it was run: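 HepG2 cells carrying ARE-driven beta-lactamase; 2,000 cells/well; 5 hrs plating; compound pinned from DMSO; 16 hrs 37C/5% CO2; CellTiter-Glo added; 30 min RT; luminescence.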

[8] = qHTS assay for small molecule activators of the heat shock response signaling pathway - cell viability counter screen (AID 743209); also: nearly all actives have a fitted effect of over 50% in size
How it was run: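 Luminescence from CellTiter-Glo, added after the beta-lactamase FRET read, gave the viability signal. Cells were HSE-bla HeLa treated with DMSO-dissolved compounds for 5 h at 37 C following overnight plating.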

[9] = qHTS assay for small molecule activators of the heat shock response signaling pathway (AID 743210; active = well fitted activation curve with a large enough effect in the signal ratio in the repeat runs, with a control signal flat, not every such curve was filed as active; the % refers to the signal ratio;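 also: HeLa cells with beta-lactamase reporter driven by heat shock elements; series mostly up to about 63 µM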)
How it was run: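 Quantitative high-throughput format using an engineered HeLa line in which heat shock response elements drive beta-lactamase; after 5 h with compound, cells received a B/G FRET substrate and fluorescence was read.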

[10] = qHTS assay to identify small molecule agonists of the peroxisome proliferator-activated receptor delta (PPARd) signaling pathway - cell viability counter screen (AID 743211); also: nearly all actives have a fitted effect of over 55% in size
How it was run: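 Counter screen for cytotoxicity run in parallel with the PPARd reporter screen. Beta-lactamase reporter HEK293H cells exposed to compounds 17 h; ATP-based CellTiter-Glo luminescence quantified viability.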

[11] = qHTS assay to identify small molecule antagonists of the peroxisome proliferator-activated receptor delta (PPARd) signaling pathway - cell viability counter screen (AID 743213); also: nearly all actives have a fitted effect of over 50% in size
How it was run: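 PPARd-bla HEK293H cells (3000/well) got compound plus 300 nM L165041 agonist for 17 h at 37 C. Viability in the same wells came from CellTiter-Glo luminescence after 30 min at room temperature.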

[12] = qHTS assay to identify small molecule agonists of the farnesoid-X-receptor (FXR) signaling pathway - cell viability counter screen (AID 743218); also: nearly all actives have a fitted effect of over 45% in size
How it was run: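 HEK 293T FXR-bla cells; 5 h pre-incubation, 16 h compound exposure at 37 C; LiveBLAzer substrate 2 h RT, then CellTiter-Glo 30 min RT, luminescence.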

[13] = qHTS assay to identify small molecule antagonists of the farnesoid-X-receptor (FXR) signaling pathway - cell viability counter screen (AID 743221; active = well fitted cell-killing curve with a large enough effect in the repeat runs, not every such curve was filed as active; also: nearly all actives have a fitted effect of over 50% in size)
How it was run: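 Multiplexed counter screen: viability of FXR-bla HEK 293T cells under agonist stimulation by chenodeoxycholic acid (50 uM, final) and test compound for 16 h at 37 C, measured by CellTiter-Glo luminescence in the reporter wells.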

[14] = molecular target: Vitamin D3 receptor (Homo sapiens) (UniProt P11473); assay: qHTS assay to identify small molecule agonists of the vitamin D receptor (VDR) signaling pathway (AID 743222; calls by dose curve)
How it was run: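 VDR-bla cells, 2,000/well; 4 h preincubation 37C; cpd (DMSO) 16 h; LiveBLAzer B/G substrate 2 h RT; fluorescence intensity read.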

[15] = molecular target: Vitamin D3 receptor (Homo sapiens) (UniProt P11473); assay: qHTS assay to identify small molecule antagonists of the vitamin D receptor (VDR) signaling pathway (AID 743223; active = well fitted inhibition curve with a large enough effect in the signal ratio in the repeat runs, not every such curve was filed as active; the % refers to the signal ratio)
How it was run: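 Cells carrying a VDR-driven beta-lactamase reporter (VDR-bla) were co-treated with compound and 3 nM final 1alpha,25-dihydroxyvitamin D3 for 16 h at 37C; reporter activity was measured as FRET substrate fluorescence after 2 h at room temperature.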

[16] = qHTS assay to identify small molecule antagonists of the peroxisome proliferator-activated receptor gamma (PPARg) signaling pathway - cell viability counter screen (AID 743194); also: nearly all actives have a fitted effect of over 55% in size
How it was run: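 Cytotoxicity counter screen in PPARg-bla HEK293H cells, same wells as reporter assay. Compounds plus 50 nM rosiglitazone (final) for 17 h at 37 C, then viability read by CellTiter-Glo luminescence.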

[17] = molecular target: Peroxisome proliferator-activated receptor delta (Homo sapiens) (UniProt Q03181); assay: qHTS assay to identify small molecule agonists of the peroxisome proliferator-activated receptor delta (PPARd) signaling pathway (AID 743212; calls by dose curve)
How it was run: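 Quantitative high-throughput agonist screen in a HEK293H beta-lactamase reporter line under UAS control. Compounds in DMSO, at 37 C. Fluorescence read after 2 h with FRET substrate at room temperature.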

[18] = molecular target: Peroxisome proliferator-activated receptor delta (Homo sapiens) (UniProt Q03181); assay: qHTS assay to identify small molecule antagonists of the peroxisome proliferator-activated receptor delta (PPARd) signaling pathway (AID 743215; active = well fitted inhibition curve with a large enough effect in the signal ratio in the repeat runs, not every such curve was filed as active; the % refers to the signal ratio;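 also: cells stimulated with agonist L165041 at 300 nM final during compound exposure; series mostly up to about 62 µM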)
How it was run: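 Read-out is beta-lactamase FRET fluorescence, measured 2 h after substrate addition at room temperature. Beforehand, UAS-bla HEK293H cells carrying the PPARd reporter were exposed to compounds with L165041 at 300 nM final for 17 h at 37 C.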

[19] = molecular target: Bile acid receptor (Homo sapiens) (UniProt Q96RI1); assay: qHTS assay to identify small molecule antagonists of the farnesoid-X-receptor (FXR) signaling pathway (AID 743217; active = well fitted inhibition curve with a large enough effect in the signal ratio in the repeat runs, not every such curve was filed as active; the % refers to the signal ratio)
How it was run: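 HEK 293T FXR-UAS-bla, 5000 cells/well; compound + CDCA 50 uM final; 16 h, 37 °C; B/G FRET substrate 2 h RT; fluorescence.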

[20] = molecular target: Bile acid receptor (Homo sapiens) (UniProt Q96RI1); assay: qHTS assay to identify small molecule agonists of the farnesoid-X-receptor (FXR) signaling pathway (AID 743220; active = well fitted activation curve with a large enough effect in the signal ratio in the repeat runs, not every such curve was filed as active; the % refers to the signal ratio)
How it was run: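 Beta-lactamase reporter under UAS control in GeneBLAzer FXR HEK 293T cells (5000/well) measured with LiveBLAzer FRET substrate after 2 h at room temperature. Compound exposure lasted 16 h at 37C.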

Measured: Potency

Peroxisome proliferator-activated receptor gamma (Homo sapiens), sequence (P37231 whole entry, looked up): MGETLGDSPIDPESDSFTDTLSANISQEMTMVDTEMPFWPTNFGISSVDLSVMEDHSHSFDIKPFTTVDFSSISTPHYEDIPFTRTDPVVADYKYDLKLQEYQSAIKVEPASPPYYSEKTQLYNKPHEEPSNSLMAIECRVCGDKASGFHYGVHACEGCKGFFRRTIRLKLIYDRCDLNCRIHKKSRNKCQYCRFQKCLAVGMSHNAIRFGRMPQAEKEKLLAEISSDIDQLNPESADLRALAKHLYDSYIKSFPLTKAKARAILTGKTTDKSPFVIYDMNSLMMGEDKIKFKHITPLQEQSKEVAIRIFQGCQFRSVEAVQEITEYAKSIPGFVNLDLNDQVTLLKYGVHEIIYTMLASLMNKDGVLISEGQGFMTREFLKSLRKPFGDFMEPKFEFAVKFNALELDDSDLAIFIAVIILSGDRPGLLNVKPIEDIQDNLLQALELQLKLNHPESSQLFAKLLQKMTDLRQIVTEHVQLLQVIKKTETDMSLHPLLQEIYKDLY
Peroxisome proliferator-activated receptor delta (Homo sapiens), sequence (Q03181 whole entry, looked up): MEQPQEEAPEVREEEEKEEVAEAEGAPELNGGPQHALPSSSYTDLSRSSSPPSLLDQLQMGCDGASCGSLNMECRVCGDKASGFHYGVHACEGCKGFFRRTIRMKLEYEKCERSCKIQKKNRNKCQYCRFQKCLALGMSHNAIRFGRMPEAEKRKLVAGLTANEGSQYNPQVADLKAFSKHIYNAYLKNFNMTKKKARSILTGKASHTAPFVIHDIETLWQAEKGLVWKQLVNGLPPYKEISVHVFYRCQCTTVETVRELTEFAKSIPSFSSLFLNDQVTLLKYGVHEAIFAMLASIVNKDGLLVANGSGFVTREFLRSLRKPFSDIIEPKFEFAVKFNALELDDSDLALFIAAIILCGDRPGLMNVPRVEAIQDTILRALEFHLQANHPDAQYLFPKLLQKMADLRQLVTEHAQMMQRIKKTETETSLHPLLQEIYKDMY
Aryl hydrocarbon receptor (Homo sapiens), sequence (P35869 whole entry, looked up): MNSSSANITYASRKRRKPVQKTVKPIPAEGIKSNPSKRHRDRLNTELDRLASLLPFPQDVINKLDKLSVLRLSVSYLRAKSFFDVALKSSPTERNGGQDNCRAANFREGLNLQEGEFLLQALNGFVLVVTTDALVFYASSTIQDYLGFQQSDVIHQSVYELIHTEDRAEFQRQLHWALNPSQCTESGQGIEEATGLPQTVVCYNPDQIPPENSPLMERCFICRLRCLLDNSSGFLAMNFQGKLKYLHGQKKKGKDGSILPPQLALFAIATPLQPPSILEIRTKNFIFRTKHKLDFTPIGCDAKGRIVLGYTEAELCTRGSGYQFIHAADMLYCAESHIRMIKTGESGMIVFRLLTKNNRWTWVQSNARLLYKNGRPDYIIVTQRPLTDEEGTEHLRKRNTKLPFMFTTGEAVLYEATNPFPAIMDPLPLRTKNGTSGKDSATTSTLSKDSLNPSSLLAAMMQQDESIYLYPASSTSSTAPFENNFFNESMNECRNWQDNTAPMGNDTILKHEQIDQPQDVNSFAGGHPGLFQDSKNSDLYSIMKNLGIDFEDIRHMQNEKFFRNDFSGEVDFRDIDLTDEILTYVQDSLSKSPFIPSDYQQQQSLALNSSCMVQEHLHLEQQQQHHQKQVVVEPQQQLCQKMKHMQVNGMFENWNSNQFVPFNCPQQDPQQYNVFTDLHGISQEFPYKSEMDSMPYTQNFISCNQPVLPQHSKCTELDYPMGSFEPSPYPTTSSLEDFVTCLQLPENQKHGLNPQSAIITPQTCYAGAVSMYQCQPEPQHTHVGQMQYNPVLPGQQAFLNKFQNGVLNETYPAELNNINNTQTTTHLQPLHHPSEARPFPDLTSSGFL
Bile acid receptor (Homo sapiens), sequence (Q96RI1 whole entry, looked up): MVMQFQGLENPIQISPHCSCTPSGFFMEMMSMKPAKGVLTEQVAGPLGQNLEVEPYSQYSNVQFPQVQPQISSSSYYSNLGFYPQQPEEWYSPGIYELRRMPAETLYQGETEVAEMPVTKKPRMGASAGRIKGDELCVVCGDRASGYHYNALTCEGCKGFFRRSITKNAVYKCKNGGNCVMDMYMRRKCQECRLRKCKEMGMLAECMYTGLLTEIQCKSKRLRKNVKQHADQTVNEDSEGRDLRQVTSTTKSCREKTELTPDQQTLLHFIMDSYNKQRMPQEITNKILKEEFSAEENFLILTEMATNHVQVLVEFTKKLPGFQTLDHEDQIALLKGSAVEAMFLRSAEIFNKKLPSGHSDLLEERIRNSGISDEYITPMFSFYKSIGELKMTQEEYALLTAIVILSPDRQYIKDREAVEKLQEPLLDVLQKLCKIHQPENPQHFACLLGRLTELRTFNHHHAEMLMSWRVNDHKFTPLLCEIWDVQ
Vitamin D3 receptor (Homo sapiens), sequence (P11473 whole entry, looked up): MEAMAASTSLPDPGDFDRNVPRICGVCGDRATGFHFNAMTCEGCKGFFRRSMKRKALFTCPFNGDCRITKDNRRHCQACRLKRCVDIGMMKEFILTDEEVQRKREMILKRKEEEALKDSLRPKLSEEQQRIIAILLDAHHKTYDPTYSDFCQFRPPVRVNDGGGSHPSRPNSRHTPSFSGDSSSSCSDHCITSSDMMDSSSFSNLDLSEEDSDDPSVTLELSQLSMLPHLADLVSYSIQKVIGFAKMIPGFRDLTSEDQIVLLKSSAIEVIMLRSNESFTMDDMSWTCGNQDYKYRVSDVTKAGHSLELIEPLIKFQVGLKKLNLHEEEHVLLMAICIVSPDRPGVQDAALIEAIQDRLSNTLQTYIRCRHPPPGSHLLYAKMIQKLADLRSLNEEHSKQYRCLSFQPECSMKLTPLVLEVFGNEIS

O=[N+]([O-])c1ccc(/C=C/c2ccc([N+](=O)[O-])cc2S(=O)(=O)O)c(S(=O)(=O)O)c1
not listed: [16] | [17] | [18] | [19] | [20]
inactive: all other assays above

CC(=O)Nc1cccc(O)c1
not listed: [14] | [15] | [17] | [18] | [19] | [20]
inactive: all other assays above

CCCCCCCCCC
inactive: all assays above

CCc1cccc(C)c1N
not listed: [16] | [19] | [20]
inactive: all other assays above

O=c1[nH]c(=O)n([C@H]2CCCO2)cc1F
not listed: [14] | [15] | [18] | [19] | [20]
inactive: all other assays above

CC(=O)CC(=O)Nc1ccccc1C
not listed: [17] | [18] | [19] | [20]
inactive: all other assays above

COc1ccc(Nc2ccccc2)c(C)c1
not listed: [8] | [11] | [14] | [15] | [18] | [19] | [20]
inactive: all other assays above

CCCCCC/C(C=O)=C\c1ccccc1
not listed: [14]
inactive: all other assays above
